Assay results as given in PubChem BioAssay (Tox21).
Inconclusive results are not listed. Activity calls are given as the source filed them. Unless noted, the call rests on the fitted dose curve; in most records, active means well fitted curve in the direction sought with a large enough effect in the repeat runs; inconclusive means weak or mixed curves; inactive means no such curve, though single readings can be large; an effect the other way counts as inactive or inconclusive.

Assays:
[1] = qHTS assay to identify small molecule agonists of the sonic hedgehog signaling (Shh) pathway (AID 1259368; calls by dose curve; further: series mostly up to about 92 µM; nearly all actives have a fitted effect of over 15% in size)
How it was run: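 NIH/3T3-derived 3T3Gli1-Luc cells carrying a stably integrated Gli1 response element–firefly luciferase reporter were plated, left 4 hr at 37 C, then given compounds in DMSO for 24 hr. Luminescence was read 30 min after adding luciferase reagent.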

[2] = qHTS assay to identify small molecule antagonists of the sonic hedgehog signaling (Shh) pathway (AID 1259369; calls by dose curve; further: nearly all actives have a fitted effect of over 45% in size)
How it was run: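 NIH/3T3-derived 3T3Gli1-Luc cells with stably integrated Gli1-Luc reporter were preincubated 4hr at 37 C, then given compounds in DMSO plus Shh conditioned medium and incubated 24hr. Firefly luciferase luminescence read after 30min reagent at room temperature.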

[3] = qHTS assay to identify small molecule agonists of the androgen receptor (AR) signaling pathway in the presence of an antagonist - cell viability counter screen (AID 1259379); further: series mostly up to about 92 µM; nearly all actives have a fitted effect of over 25% in size
How it was run: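 MDA-kb2 human breast carcinoma cells (stable MMTV-luciferase, AR/GR responsive) were seeded 3,000 cells/well, pre-incubated 5 hr at 37C without CO2, then given 3.0uM nilutamide and compounds at 15 concentrations for 16 hr. Viability was read by CellTiter-Fluor fluorescence.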

[4] = qHTS assay to identify small molecule agonists of the estrogen receptor beta (ER-beta) signaling pathway - cell viability counter screen (AID 1259380); further: nearly all actives have a fitted effect of over 30% in size; further: potency means the concentration at half of the fitted maximal effect
How it was run: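 ER-beta-UAS-bla HEK293T cells in medium with 2% charcoal-stripped FBS were preincubated 6 hr at 37C, dosed with compound in DMSO for 16 hr, then after the bla read, CellTiter-Glo was added for 30 min at room temperature; luminescence recorded.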

[5] = qHTS assay to identify small molecule antagonists of the estrogen receptor beta (ER-beta) signaling pathway - cell viability counter screen (AID 1259382); further: series mostly up to about 92 µM; nearly all actives have a fitted effect of over 55% in size
How it was run: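 ER-beta-UAS-bla HEK293T cells (2,000/well, 2% charcoal-stripped FBS) were pre-incubated 6 hr at 37C, then given compound plus 1nM final 17-beta-estradiol for 16 hr. Viability was read in the same wells by CellTiter-Glo luminescence after 30 min at room temperature.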

[6] = qHTS assay to identify small molecule agonists or antagonists of the thyroid stimulating hormone receptor (TSHR) signaling pathway - wild type cell line counter screen (AID 1259384; calls by dose curve)
How it was run: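 Wild-type Hek293 cells, 800/well, 18 h at 37C, then compound with Ro20-1724 for 30 min RT. cAMP by HTRF (cAMP-d2/anti-cAMP cryptate), 1 h RT, fluorescence read. 15 concentrations, triplicates.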

[7] = molecular target: Thyrotropin receptor (Homo sapiens) (UniProt P16473); experiment: qHTS assay to identify small molecule antagonists of the thyroid stimulating hormone receptor (TSHR) signaling pathway (AID 1259385; calls by dose curve; further: nearly all actives have a fitted effect of over 20% in size; further: potency means the concentration at half of the fitted maximal effect)
Thyrotropin receptor (Homo sapiens), sequence (P16473 whole entry, looked up): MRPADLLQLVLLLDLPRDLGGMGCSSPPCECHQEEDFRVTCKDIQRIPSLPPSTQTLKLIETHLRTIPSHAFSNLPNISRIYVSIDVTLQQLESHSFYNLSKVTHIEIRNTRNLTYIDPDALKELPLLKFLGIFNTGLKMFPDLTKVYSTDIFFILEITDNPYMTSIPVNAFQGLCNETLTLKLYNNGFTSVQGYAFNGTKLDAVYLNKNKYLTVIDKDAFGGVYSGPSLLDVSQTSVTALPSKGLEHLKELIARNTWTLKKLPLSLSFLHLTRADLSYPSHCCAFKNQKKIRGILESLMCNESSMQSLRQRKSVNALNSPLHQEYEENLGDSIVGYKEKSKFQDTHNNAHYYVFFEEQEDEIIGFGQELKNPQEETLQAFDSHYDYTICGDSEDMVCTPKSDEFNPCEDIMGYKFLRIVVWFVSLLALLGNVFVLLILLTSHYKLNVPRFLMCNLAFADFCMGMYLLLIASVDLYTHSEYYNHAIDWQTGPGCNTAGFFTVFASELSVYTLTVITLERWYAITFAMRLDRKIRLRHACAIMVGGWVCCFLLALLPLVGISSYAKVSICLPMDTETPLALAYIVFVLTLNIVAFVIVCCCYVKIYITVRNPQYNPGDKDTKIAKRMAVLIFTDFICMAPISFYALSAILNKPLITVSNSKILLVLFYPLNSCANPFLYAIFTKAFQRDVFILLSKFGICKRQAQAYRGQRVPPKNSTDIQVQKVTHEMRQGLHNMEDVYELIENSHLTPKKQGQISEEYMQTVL
How it was run: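 TSHR-HEK293 cells (800/well) plated 18 h, then compounds with Ro20-1724 and TSH at 1.5 ng/mL final, 30 min at room temperature. cAMP quantified by HTRF (cAMP-d2/anti-cAMP-cryptate, 1 h); 15 concentrations in triplicate.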

[8] = qHTS assay to identify small molecule agonists of the estrogen receptor alpha (ER-alpha) signaling pathway in the presence of an antagonist - cell viability counter screen (AID 1259386);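 further: cells exposed to compounds for 22 h at 37 °C before the viability read; nearly all actives have a fitted effect of over 30% in size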; further: potency means the concentration at half of the fitted maximal effect
How it was run: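 VM7Luc4E2 cells (endogenous full-length ER-alpha, 4×ERE-luciferase) were held 5 days in phenol red-free medium with 10% charcoal-stripped FBS, plated, then given 10.0nM ICI-182,780 and compounds at 15 concentrations for 22hr at 37C; viability read by CellTiter-Fluor fluorescence.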

[9] = molecular target: Progesterone receptor (Homo sapiens) (UniProt P06401); experiment: qHTS assay to identify small molecule agonists of the progesterone receptor (PR) signaling pathway (AID 1346784; calls by dose curve; further: nearly all actives have a fitted effect of over 30% in size)
Progesterone receptor (Homo sapiens), sequence (P06401 whole entry, looked up): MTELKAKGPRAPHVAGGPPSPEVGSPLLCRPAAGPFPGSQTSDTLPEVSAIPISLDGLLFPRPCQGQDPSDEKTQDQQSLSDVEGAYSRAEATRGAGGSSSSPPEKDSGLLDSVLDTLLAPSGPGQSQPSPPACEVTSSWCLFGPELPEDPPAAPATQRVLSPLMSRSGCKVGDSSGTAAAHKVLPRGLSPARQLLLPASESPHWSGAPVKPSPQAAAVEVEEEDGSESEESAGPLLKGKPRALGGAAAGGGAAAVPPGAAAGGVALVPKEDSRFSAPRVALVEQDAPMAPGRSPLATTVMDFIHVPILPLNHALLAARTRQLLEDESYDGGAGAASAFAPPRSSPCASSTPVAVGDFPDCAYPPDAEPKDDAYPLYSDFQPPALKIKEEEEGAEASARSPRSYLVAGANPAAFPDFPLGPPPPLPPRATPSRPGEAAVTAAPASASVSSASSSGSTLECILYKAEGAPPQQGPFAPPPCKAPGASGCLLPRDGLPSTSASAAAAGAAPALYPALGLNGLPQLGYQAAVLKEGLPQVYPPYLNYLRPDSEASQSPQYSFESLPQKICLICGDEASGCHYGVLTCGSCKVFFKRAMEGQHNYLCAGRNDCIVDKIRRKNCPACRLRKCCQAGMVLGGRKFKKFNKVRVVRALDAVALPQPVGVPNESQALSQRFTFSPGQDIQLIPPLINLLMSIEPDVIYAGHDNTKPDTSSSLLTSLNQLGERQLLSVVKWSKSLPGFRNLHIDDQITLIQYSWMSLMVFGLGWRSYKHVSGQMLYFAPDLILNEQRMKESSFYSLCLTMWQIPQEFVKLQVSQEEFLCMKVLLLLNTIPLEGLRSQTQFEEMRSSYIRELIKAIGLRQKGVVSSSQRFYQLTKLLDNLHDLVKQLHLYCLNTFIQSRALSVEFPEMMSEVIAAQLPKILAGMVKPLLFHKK
How it was run: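 Beta-lactamase reporter read-out: after 16 hr compound treatment at 37C and a further 2 hr at room temperature with LiveBLAzer B/G FRET substrate, fluorescence was measured in PR-UAS-bla HEK 293T cells grown in 2% charcoal-stripped serum.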

[10] = molecular target: Progesterone receptor (Homo sapiens) (UniProt P06401); experiment: qHTS assay to identify small molecule antagonists of the progesterone receptor (PR) signaling pathway (AID 1346795; active means well fitted inhibition curve with a large enough effect in the signal ratio in the repeat runs, not every such curve was filed as active; the % refers to the signal ratio)
How it was run: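 Read-out is fluorescence from the LiveBLAzer B/G FRET substrate, cleaved by a UAS-controlled beta-lactamase in PR-UAS-bla HEK293T cells after 16 hr exposure to compound plus 1 nM promegestone (final), followed by 2 hr at room temperature.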

[11] = qHTS assay to identify small molecule antagonists of the progesterone receptor (PR) signaling pathway - cell viability counter screen (AID 1346798); further: nearly all actives have a fitted effect of over 50% in size; further: potency means the concentration at half of the fitted maximal effect
How it was run: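 HEK293T PR-UAS-bla, 2% charcoal-stripped FBS; 4 hr pre-plate; cpd + R5020, 16 h 37C; LiveBLAzer read first; then CellTiter-Glo 30 min RT, luminescence.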

[12] = qHTS assay to identify small molecule agonists of the progesterone receptor (PR) signaling pathway - cell viability counter screen (AID 1346799; calls by dose curve; further: nearly all actives have a fitted effect of over 45% in size; further: potency means the concentration at half of the fitted maximal effect)
How it was run: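 Luminescence from CellTiter-Glo, added after the beta-lactamase FRET read in the same wells, gave cytotoxicity in PR-UAS-bla HEK293T cells treated with compounds for 16 hr at 37C.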

[13] = qHTS assay to identify small molecule antagonists of the TGF-beta/Smad signaling pathway - cell viability counter screen (AID 1346824); further: nearly all actives have a fitted effect of over 50% in size
How it was run: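 SBE-bla HEK 293T cells, incubated overnight, then compound plus 0.25 ng/mL TGF-beta1 (stock added) for 5 hr at 37 C. Viability was read in the same wells by CellTiter-Glo luminescence after 30 min at room temperature.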

[14] = qHTS assay to identify small molecule agonists of the TGF-beta/Smad signaling pathway - cell viability counter screen (AID 1346829); further: top concentration of the series differs between compounds; nearly all actives have a fitted effect of over 45% in size
How it was run: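 After overnight seating at 37 C and 5% CO2, reporter cells got compounds for 5 hr and FRET substrate for 2 hr; cell viability then came from CellTiter-Glo luminescence.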

[15] = qHTS assay to identify small molecule agonists of the TGF-beta/Smad signaling pathway (AID 1346859; active means well fitted activation curve with a large enough effect in the signal ratio in the repeat runs, not every such curve was filed as active; the % refers to the signal ratio; further: series mostly up to about 77 µM)
How it was run: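 SBE-bla HEK 293T, 4,000 cells/well, plated o/n; cpd in DMSO, 5 hr, 37 C/5% CO2; B/G FRET substrate 2 hr RT; ex 405, em 460/530 nm.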

[16] = molecular target: Androgen receptor (Homo sapiens) (UniProt P10275); experiment: qHTS assay to identify small molecule agonists of the androgen receptor (AR) signaling pathway in the presence of an antagonist (AID 1259381; calls by dose curve; further: nearly all actives have a fitted effect of over 15% in size)
Androgen receptor (Homo sapiens), sequence (P10275 whole entry, looked up): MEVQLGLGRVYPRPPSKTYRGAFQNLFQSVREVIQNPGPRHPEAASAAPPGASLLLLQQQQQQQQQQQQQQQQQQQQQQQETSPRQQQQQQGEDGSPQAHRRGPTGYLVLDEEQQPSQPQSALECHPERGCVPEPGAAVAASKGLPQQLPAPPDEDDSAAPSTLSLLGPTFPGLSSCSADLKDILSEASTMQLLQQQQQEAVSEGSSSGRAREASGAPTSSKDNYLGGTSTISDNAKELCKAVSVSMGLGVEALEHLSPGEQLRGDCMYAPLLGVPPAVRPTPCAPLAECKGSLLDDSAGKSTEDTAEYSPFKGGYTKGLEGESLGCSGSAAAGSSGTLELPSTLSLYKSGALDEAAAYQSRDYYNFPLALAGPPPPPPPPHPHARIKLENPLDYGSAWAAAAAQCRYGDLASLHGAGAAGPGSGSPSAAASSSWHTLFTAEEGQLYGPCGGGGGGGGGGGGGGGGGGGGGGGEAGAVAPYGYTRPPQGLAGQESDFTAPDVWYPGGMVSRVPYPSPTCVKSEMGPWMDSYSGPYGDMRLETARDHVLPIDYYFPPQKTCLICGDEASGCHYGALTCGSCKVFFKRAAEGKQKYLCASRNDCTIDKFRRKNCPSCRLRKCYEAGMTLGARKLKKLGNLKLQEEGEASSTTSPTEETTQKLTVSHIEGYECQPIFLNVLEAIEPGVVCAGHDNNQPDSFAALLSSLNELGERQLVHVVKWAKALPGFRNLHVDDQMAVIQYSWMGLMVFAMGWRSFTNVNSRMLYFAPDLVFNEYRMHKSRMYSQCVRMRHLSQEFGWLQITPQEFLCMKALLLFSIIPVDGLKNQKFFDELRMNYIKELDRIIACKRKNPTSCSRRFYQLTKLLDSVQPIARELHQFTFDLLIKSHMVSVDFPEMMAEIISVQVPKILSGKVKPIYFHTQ
How it was run: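 MDA-kb2 human breast carcinoma cells carrying an MMTV-luciferase reporter (AR- and GR-responsive) were treated with compounds at 15 concentrations plus 3.0uM final nilutamide for 16hr at 37C without CO2; luminescence was read after ONE-Glo addition.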

[17] = molecular target: Estrogen receptor (Homo sapiens) (UniProt P03372); experiment: qHTS assay to identify small molecule agonists of the estrogen receptor alpha (ER-alpha) signaling pathway in the presence of an antagonist (AID 1259383; calls by dose curve; further: top concentration of the series differs between compounds; nearly all actives have a fitted effect of over 15% in size)
Estrogen receptor (Homo sapiens), sequence (P03372 whole entry, looked up): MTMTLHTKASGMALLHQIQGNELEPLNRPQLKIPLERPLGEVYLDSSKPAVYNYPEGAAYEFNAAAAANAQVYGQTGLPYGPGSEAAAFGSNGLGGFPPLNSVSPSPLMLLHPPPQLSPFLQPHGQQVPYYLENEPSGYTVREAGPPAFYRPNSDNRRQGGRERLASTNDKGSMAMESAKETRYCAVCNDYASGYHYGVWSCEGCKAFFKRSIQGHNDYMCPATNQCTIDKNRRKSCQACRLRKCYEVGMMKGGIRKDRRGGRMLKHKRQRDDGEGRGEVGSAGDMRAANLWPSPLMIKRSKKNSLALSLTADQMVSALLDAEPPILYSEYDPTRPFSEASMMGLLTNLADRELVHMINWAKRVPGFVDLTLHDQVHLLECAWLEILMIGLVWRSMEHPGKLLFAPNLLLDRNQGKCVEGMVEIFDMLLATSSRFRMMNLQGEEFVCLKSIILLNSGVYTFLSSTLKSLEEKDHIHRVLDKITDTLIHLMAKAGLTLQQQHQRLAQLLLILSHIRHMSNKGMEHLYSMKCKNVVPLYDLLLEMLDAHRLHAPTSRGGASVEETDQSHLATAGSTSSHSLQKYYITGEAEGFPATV
How it was run: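 VM7Luc4E2 cells (endogenous full-length ER-alpha, 4×ERE-luciferase) were precultured 5 days in phenol red-free medium with 10% charcoal-stripped FBS, given 10.0nM ICI-182,780 (final), then treated with compounds at 15 concentrations for 22hr at 37C; luminescence read with ONE-Glo.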

[18] = molecular target: Thyrotropin-releasing hormone receptor (Homo sapiens) (UniProt P34981); experiment: qHTS assay to identify small molecule antagonists of the thyrotropin-releasing hormone receptor (TRHR) signaling pathway (AID 1346877; active means well fitted inhibition curve with a large enough effect in the repeat runs, not every such curve was filed as active; further: series mostly up to about 51 µM)
Thyrotropin-releasing hormone receptor (Homo sapiens), sequence (P34981 whole entry, looked up): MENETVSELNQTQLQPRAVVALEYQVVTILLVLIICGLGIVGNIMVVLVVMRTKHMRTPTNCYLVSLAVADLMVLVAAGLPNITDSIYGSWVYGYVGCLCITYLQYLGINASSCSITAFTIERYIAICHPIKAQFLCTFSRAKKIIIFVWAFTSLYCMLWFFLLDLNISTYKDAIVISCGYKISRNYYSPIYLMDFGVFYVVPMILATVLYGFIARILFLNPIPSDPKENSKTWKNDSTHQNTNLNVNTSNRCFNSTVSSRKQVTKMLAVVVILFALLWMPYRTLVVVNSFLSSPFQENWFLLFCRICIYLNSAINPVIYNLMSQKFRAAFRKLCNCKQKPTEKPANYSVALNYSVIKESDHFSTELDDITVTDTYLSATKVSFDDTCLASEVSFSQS
How it was run: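 TRHR-expressing HEK293 cells were seeded, cultured 18 h at 37 °C, then loaded with calcium dye for 2 h. Compounds were pre-incubated 5 min at room temperature before 1 nM TRH (final) was added, and kinetic fluorescence was recorded for 3 min.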

[19] = molecular target: Estrogen receptor beta (Homo sapiens) (UniProt Q92731); experiment: qHTS assay to identify small molecule agonists of the estrogen receptor beta (ER-beta) signaling pathway (AID 1259377; active means well fitted activation curve with a large enough effect in the signal ratio in the repeat runs, not every such curve was filed as active; the % refers to the signal ratio)
Estrogen receptor beta (Homo sapiens), sequence (Q92731 whole entry, looked up): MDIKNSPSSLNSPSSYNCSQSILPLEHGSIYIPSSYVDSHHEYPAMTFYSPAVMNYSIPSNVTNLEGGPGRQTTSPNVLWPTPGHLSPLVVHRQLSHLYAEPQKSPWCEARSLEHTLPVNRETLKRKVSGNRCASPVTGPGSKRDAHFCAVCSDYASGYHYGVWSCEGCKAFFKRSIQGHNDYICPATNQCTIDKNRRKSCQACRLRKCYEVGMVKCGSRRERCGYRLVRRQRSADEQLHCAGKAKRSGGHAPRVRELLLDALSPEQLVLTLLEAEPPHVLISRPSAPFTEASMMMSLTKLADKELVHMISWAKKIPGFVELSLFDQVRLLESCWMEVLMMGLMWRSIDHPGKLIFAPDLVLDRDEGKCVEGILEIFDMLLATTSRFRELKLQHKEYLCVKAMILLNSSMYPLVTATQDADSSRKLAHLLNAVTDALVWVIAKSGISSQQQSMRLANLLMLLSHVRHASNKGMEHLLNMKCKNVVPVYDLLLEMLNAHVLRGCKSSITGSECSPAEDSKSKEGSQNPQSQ
How it was run: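 HEK293T ER-beta-UAS-bla; 2% charcoal-stripped FBS; cells pre-incubated 6 hr, compound 16 hr, 37C/5% CO2; LiveBLAzer B/G FRET substrate 2 h RT; fluorescence intensity read.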

[20] = molecular target: Estrogen receptor beta (Homo sapiens) (UniProt Q92731); experiment: qHTS assay to identify small molecule antagonists of the estrogen receptor beta (ER-beta) signaling pathway (AID 1259378; active means well fitted inhibition curve with a large enough effect in the signal ratio in the repeat runs, not every such curve was filed as active; the % refers to the signal ratio)
How it was run: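 ER-beta-UAS-bla HEK293T cells in 2% charcoal-stripped FBS medium treated with compound plus 1nM final 17-beta-estradiol for 16 hr at 37C. Beta-lactamase reporter read by FRET substrate fluorescence after 2 hours at room temperature.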

Measured: Potency

CN1C(=O)CC(c2ccccc2)C1=O (stereo not given)
not listed: [16] | [17] | [18] | [19] | [20]
inactive: all other assays above

COC(=O)C(C)O (stereo not given)
not listed: [2] | [3] | [19] | [20]
inactive: all other assays above

CC(C)Nc1nc(N)nc(Cl)n1
not listed: [2] | [16] | [17] | [20]
inactive: all other assays above

Cc1ccc([N+](=O)[O-])cc1Cl
not listed: [2] | [12] | [16] | [17]
inactive: all other assays above

CCOc1ccccc1N
inactive: [1] | [2] | [17] | [6] | [7] | [9] | [11] | [13] | [14] | [15]

NC1=NCC2c3ccccc3Cc3ccccc3N12 (stereo not given)
not listed: [2] | [6] | [7] | [16] | [17] | [19] | [20]
inactive: all other assays above

CCCCCCCCc1ccc(S(=O)(=O)O)cc1
active: [4] 19.2 µM | [12] 19.2 µM
not listed: [2] | [5] | [16] | [17] | [20]
inactive: all other assays above

CCOC(=O)c1ccccc1O
not listed: [2] | [9] | [10] | [13] | [15] | [16] | [17]
inactive: all other assays above

CCc1cc(Cl)c(OC)c(C(=O)NC[C@@H]2CCCN2CC)c1O
inactive: [1] | [3] | [17] | [8] | [9] | [10] | [11] | [13] | [14] | [15]

CCCCCCCCCC/C=C/C#N
not listed: [2] | [14] | [16]
inactive: all other assays above

CN1[C@@H]2CC[C@H]1CC(OC(=O)c1c[nH]c3ccccc13)C2 (stereo not given in full)
not listed: [2] | [5] | [9] | [10] | [12] | [16] | [17] | [19]
inactive: all other assays above

CC1=C(CC(=O)O)c2cc(F)ccc2/C1=C\c1ccc(S(C)(=O)=O)cc1
inactive: [1] | [19] | [3] | [16] | [5] | [17] | [9] | [11] | [12] | [13] | [18]

CN(C)CC[C@@H](c1ccc(Cl)cc1)c1ccccn1
not listed: [2] | [10] | [16] | [17] | [19] | [20]
inactive: all other assays above

Cc1nc(-c2ccccn2)ncc1C(=O)Nn1cc(C)c2cc(F)ccc21
active: [11] 30.6 µM
not listed: [2] | [4] | [5] | [10] | [12] | [18] | [19] | [20]
inactive: all other assays above

CCCCc1ccc2nc(NC(=O)OC)[nH]c2c1
not listed: [2] | [3] | [6] | [7] | [10] | [11] | [12] | [14]
inactive: all other assays above

O=C1CCCCCCCCCCC(=O)OCCO1
not listed: [2] | [11] | [16]
inactive: all other assays above

COc1cc(N)c(Cl)cc1C(=O)NC1CCN(Cc2ccccc2)CC1
not listed: [2] | [4] | [7] | [8] | [12] | [16] | [18]
inactive: all other assays above

CCN(CC)CCOc1ccc(Cc2ccccc2)cc1
active: [7] 29.8 µM
not listed: [2] | [3] | [4] | [5] | [16] | [18] | [19] | [20]
inactive: all other assays above

CCCCNC(=S)NCCCC
active: [11] 9.69 µM
not listed: [1] | [5] | [9] | [10] | [16] | [20]
inactive: all other assays above

Nc1ccc(Oc2ccc(N)c(N)c2)cc1
active: [8] 54.5 µM
inactive: [2] | [5] | [17] | [6] | [13] | [15]
